Experimental data: PubChem BioAssay
For part of these data: Entries with a potency or affinity are not part of this list. Activity calls are given as the source filed them.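 How the source made its calls, unless noted: active means primary screen hit whose calcium fluorescence ratio, in both repeats, exceeds the weak agonist control mean by 3 SD; inactive means the rest.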

Experiments:
[1] = system: TRPC4 beta (transient receptor potential cation channel C4), mouse; experiment: TRPC4 cation channel opening, retest – cell-based, Fluo4 calcium, HEK293 TRPC4beta/mu-opioid, duplicates, 10 µM, confirmation (AID 2426;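 active means fluorescence ratio normalized to control raised more than 50% in primary screen plus both repeat runs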); settings: Fluo4 calcium fluorescence, at 10 µM; hits give high values
[2] = system: transient receptor potential cation channel C4 beta (TRPC4), mouse; experiment: TRPC4 cation channel opening, second retest – cell-based, second round, Fluo4, HEK293 TRPC4beta/mu-opioid, 1 µM, confirmation (AID 2461;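 active means primary screen active and over 50% activation in each of two duplicate runs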); settings: Fluo4 calcium fluorescence, at 1 µM; hits give high values
[3] = system: TRPC4 (transient receptor potential cation channel C4 beta), mouse; experiment: potentiation of DAMGO EC20 TRPC4 response – cell-based, second round, Fluo-4, HEK293 TRPC4beta/mu-opioid, 1 µM, confirmation (AID 2554;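 active means primary screen hit whose fluorescence ratio, in both repeats, exceeds the weak agonist control mean by 3 SD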); settings: DAMGO EC20, Fluo-4 calcium flux, at 1 µM; hits give high values
[4] = system: TRPC4 beta (transient receptor potential cation channel C4), mouse; experiment: potentiation of DAMGO EC20 TRPC4 response – cell-based, Fluo-4, HEK293 TRPC4beta/mu-opioid, confirmation (AID 2555); settings: DAMGO EC20, Fluo-4 calcium flux, at 10 µM; hits give high values
[5] = target: Short transient receptor potential channel 4 (Mus musculus) (UniProt Q9QUQ5); experiment: blockers of DAMGO-evoked TRPC4 calcium flux – cell-based, Fluo4, HEK293 TRPC4beta/mu-opioid, confirmation (AID 2636;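 active means calcium signal cut by more than 3 SD below the full-agonist control yet still positive, in both repeats and the earlier primary screen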); settings: at 10 µM; hits give high values
[6] = target: Short transient receptor potential channel 4 (Mus musculus) (UniProt Q9QUQ5); experiment: blockers of DAMGO-evoked TRPC4 calcium flux – cell-based, second round, Fluo4, HEK293 TRPC4beta/mu-opioid, 1 µM, confirmation (AID 2637;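 active means calcium signal ratio cut to more than 3 SD under the fully stimulated control mean yet still positive, in both repeats and the primary screen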;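 on inhibition: percent of integrated ratio relative to wells lacking test compound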); settings: at 1 µM; hits give high values
[7] = target: Short transient receptor potential channel 4 (Mus musculus) (UniProt Q9QUQ5); experiment: calcium entry via TRPC4 opening agents – cell-based, HEK293 TRPC4/mu-opioid, Fluo-4 calcium, dose response (AID 434937;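 active means primary screen activator hit with a dose response curve and TRPC4 channel activation at any tested dose; inactive means no activation, no dose response, or not a primary hit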)
[8] = target: Short transient receptor potential channel 4 (Mus musculus) (UniProt Q9QUQ5); experiment: potentiation of DAMGO-evoked TRPC4 calcium signal – cell-based, HEK293 TRPC4/mu-opioid, Fluo-4 calcium, EC20 DAMGO, dose response (AID 434941;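 active means earlier screen potentiator hit that boosts the TRPC4 ion channel at some dose, with a dose response; inactive means no potentiation, no dose response, or not a prior hit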;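 further: calcium entry triggered by an EC20 dose of DAMGO at the co-expressed mu-opioid receptor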)
[9] = target: Short transient receptor potential channel 6 (Mus musculus) (UniProt Q61143); experiment: TRPC6 blockade by TRPC4 inhibitor hits – cell-based, HEK293, membrane potential dye, duplicate, selectivity assay for TRPC4 inhibitor project, confirmation (AID 434948;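 active means active in primary screen and both duplicates, each dropping signal beyond three positive-control SD with fluorescence still positive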); settings: HEK293 TRPC6, membrane potential dye fluorescence, at 10 µM, stimulated with maximal-effect acetylcholine; hits give high values
[10] = target: Short transient receptor potential channel 6 (Mus musculus) (UniProt Q61143); experiment: TRPC6 opening by TRPC4 activator hits – cell-based, HEK293, membrane potential dye, duplicate, selectivity assay for TRPC4 activator project, confirmation (AID 434950;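 active means membrane potential signal rise above negative control mean plus 3 SD in both duplicates, also active in the earlier TRPC4 screen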); settings: HEK293 TRPC6, membrane potential fluorescence, at 10 µM; activation: hits give high values; outcome: activation
[11] = target: Short transient receptor potential channel 6 (Mus musculus) (UniProt Q61143); experiment: positive modulators of mouse TRPC6 channel – HEK293 cells, membrane potential dye, duplicate, selectivity assay for TRPC4 potentiator project, confirmation (AID 434952;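 active means compound raising the membrane signal above positive-control mean plus 3 SD in both repeats, and a primary screen hit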); settings: HEK293 TRPC6, membrane potential dye fluorescence, at 10 µM, maximal acetylcholine added after compound; hits give high values
[12] = target: Short transient receptor potential channel 4 (Mus musculus) (UniProt Q9QUQ5); experiment: calcium flux activators in TRPC4/5HT1a cells, counter-screen for TRPC4 activator project, cell-based, second counter screen, HEK293 TRPC4/5HT1a, Fluo-4 (AID 434977;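 active means calcium signal rise above buffer-control mean plus 5 SD in both duplicates, and also a hit in the primary screen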); settings: Fluo-4 calcium flux, at 10 µM; hits give high values
[13] = serotonin-gated TRPC4 signal block – cell-based, second counter screen, HEK293 TRPC4/5HT1a, Fluo-4, counter-screen for TRPC4 inhibitor project, confirmation (AID 434978;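 active means primary screen active whose calcium signal fell more than 3 SD beyond the full-serotonin control mean in both duplicate plates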;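 on outcome: serotonin given first at submaximal then at maximal dose after compound preincubation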); settings: Fluo-4 calcium flux, at 10 µM, serotonin added to trigger calcium flux; hits give high values
[14] = system: TRPC4 (mouse), co-expressed with 5HT1a in HEK293; experiment: enhancement of serotonin-evoked TRPC4 response – cell-based, second counter screen, HEK293 TRPC4/5HT1a, Fluo-4, counter-screen for TRPC4 potentiator project, confirmation (AID 434979;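 active means signal rise over 3 SD above mean of control wells given weak agonist, in both repeats and first screen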); settings: Fluo-4 calcium flux, at 10 µM, serotonin added at its EC20 dose; hits give high values
[15] = nonspecific calcium rise without TRPC4 – cell-based, HEK293 mu-opioid receptor line, counter-screen for TRPC4 activator project, confirmation (AID 449723;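 active means hit in primary screen, with calcium signal over 5 SD above buffer well mean in both duplicates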;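 further: counter screen cells carry the mu-opioid receptor alone and lack TRPC4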); settings: HEK293 mu-opioid cells, Fluo-4 calcium fluorescence, at 10 µM; hits give high values
[16] = nonspecific potentiation of DAMGO calcium response – cell-based, HEK293 mu-opioid receptor line, counter-screen for TRPC4 allosteric potentiator project, confirmation (AID 449724;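 active means calcium signal rise more than 3 SD above the low-dose agonist control mean, in both duplicate plates and the primary screen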); settings: HEK293 mu-opioid receptor cells, Fluo-4 calcium flux, at 10 µM, compound added before EC20 DAMGO stimulus; hits give high values

Sequence of Short transient receptor potential channel 6 (Mus musculus) (Q61143 whole entry, looked up): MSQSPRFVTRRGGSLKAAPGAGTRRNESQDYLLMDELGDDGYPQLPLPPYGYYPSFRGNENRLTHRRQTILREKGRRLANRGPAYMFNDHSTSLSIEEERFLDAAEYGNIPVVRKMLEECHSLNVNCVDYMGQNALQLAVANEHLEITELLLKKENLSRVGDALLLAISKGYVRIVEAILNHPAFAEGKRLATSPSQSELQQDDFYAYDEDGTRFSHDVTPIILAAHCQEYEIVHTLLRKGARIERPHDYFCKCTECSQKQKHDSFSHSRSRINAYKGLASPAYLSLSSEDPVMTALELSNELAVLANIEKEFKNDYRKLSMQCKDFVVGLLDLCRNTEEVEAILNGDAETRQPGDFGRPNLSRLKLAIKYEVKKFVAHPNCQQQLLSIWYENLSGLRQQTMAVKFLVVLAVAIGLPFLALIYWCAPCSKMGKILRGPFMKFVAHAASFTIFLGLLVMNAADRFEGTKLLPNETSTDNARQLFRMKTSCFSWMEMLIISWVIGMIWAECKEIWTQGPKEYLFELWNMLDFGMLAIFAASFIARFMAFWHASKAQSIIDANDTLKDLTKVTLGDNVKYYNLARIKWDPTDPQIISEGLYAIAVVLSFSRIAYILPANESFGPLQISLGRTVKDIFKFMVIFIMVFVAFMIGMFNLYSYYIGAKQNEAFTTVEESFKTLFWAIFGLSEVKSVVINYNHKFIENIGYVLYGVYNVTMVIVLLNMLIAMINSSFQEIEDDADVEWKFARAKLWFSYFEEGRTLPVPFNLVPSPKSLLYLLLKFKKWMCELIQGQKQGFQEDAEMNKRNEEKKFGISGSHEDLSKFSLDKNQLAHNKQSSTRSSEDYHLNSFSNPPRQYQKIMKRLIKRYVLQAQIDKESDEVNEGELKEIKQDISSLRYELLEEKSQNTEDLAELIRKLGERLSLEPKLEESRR
Sequence of Short transient receptor potential channel 4 (Mus musculus) (Q9QUQ5 whole entry, looked up): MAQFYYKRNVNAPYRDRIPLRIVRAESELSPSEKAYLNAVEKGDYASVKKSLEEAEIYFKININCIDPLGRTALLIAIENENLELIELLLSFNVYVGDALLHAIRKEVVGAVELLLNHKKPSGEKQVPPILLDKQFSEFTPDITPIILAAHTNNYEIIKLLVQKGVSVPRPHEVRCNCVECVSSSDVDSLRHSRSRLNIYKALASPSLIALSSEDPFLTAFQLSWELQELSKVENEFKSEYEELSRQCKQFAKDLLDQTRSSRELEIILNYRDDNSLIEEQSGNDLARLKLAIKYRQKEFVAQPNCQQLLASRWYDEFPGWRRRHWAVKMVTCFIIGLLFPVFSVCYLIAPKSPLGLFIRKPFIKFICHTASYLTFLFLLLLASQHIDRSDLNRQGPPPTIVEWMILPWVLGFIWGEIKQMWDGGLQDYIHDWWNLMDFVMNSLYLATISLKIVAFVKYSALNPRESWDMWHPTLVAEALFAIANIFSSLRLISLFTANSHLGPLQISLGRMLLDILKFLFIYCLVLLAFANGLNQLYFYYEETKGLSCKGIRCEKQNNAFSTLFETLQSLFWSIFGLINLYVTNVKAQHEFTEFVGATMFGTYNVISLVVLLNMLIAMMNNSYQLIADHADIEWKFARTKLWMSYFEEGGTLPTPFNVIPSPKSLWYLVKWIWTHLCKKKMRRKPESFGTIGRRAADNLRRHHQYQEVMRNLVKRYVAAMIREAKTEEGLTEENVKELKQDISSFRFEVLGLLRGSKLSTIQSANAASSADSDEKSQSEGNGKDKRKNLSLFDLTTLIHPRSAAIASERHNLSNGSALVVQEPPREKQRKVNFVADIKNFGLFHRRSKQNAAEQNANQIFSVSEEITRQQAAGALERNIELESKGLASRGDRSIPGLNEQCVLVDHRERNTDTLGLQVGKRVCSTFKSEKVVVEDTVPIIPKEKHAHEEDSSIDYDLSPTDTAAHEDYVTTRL

SMILES | outcome [1] | outcome [2] | outcome [3] | outcome [4] | inhibition [5] | outcome [6] | outcome [7] | outcome [8] | outcome [9] | outcome [10] | outcome [11] | outcome [12] | outcome [13] | outcome [14] | outcome [15] | outcome [16] | inhibition [13] | inhibition [9] | outcome [5] | inhibition [6]
CC(C)NC(=S)N1CCN(C/C=C/c2ccccc2)CC1 | inactive | inactive | inactive | inactive | 71% (active) | inactive | inactive | inactive | inactive | inactive | inactive | inactive | inactive | inactive | inactive | inactive | – | – | – | –
CCC(C)NCCOCCOc1ccccc1-c1ccccc1 (centres undefined) | inactive | inactive | inactive | inactive | 77% (active) | inactive | inactive | inactive | inactive | inactive | inactive | inactive | – | inactive | inactive | inactive | 36.9% (active) | – | – | –
OCCCNc1c2ccccc2nc2ccccc12 | inactive | inactive | inactive | inactive | 92% (active) | inactive | inactive | inactive | – | inactive | inactive | inactive | – | inactive | inactive | inactive | 41.8% (active) | 39.5% (active) | – | –
O=C(CSc1nc2[nH]ncc2c(=O)n1-c1ccccc1Br)NCc1ccccc1Cl | inactive | inactive | inactive | inactive | – | inactive | inactive | inactive | inactive | inactive | inactive | inactive | inactive | inactive | inactive | inactive | – | – | inactive | –
COc1cccc(C(=O)C2CCCN(Cc3cccn3-c3ccccn3)C2)c1 (centres undefined) | inactive | inactive | inactive | inactive | 44% (active) | inactive | inactive | inactive | – | inactive | inactive | inactive | – | inactive | inactive | inactive | 35.6% (active) | 38% (active) | – | –
C=CCc1ccccc1OCC(O)CN1CCN(c2ccccc2OC)CC1 (centres undefined) | inactive | inactive | inactive | inactive | 68% (active) | inactive | inactive | inactive | inactive | inactive | inactive | inactive | – | inactive | inactive | inactive | 13.1% (active) | – | – | –
CCOc1ccc2c(C)nc(NC3=NC(C)(C)C=C(C)N3)nc2c1 | inactive | inactive | inactive | inactive | 96% (active) | – | inactive | inactive | inactive | inactive | inactive | inactive | inactive | inactive | inactive | inactive | – | – | – | 37% (active)
CCCn1c(=O)c2ccccc2n2c(SCCOc3ccc(C)cc3)nnc12 | inactive | inactive | inactive | inactive | 77% (active) | inactive | inactive | inactive | inactive | inactive | inactive | inactive | – | inactive | inactive | inactive | 46.3% (active) | – | – | –
Cc1c(N(C)S(=O)(=O)c2cc(C(=O)NCC3CCCO3)ccc2Cl)c(=O)n(-c2ccccc2)n1C (centres undefined) | inactive | inactive | inactive | inactive | 84% (active) | – | inactive | inactive | inactive | inactive | inactive | inactive | inactive | inactive | inactive | inactive | – | – | – | 45% (active)
